Experimental findings from PubChem BioAssay (NCATS) are described below.

“And” between values parts separate entries of the source, which are not always exact repeats. Identical values can stand only once. A number with no mark means an inactive call. Inconclusive results are not listed. The source made the active and inactive calls. Unless noted, calls follow the shape of the dose curve; as a rule, active = well fitted curve in the direction sought with a large enough effect; inconclusive = small, poorly fitted or top-dose-only effect, or another doubt; inactive = no such curve, though single readings can be large; an effect the other way counts as inactive or inconclusive. Bounds are passed on as bounds.

A short description of test [1]: Cell Viability - BJ (AID 421; calls by dose curve;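 also: potency is read from the fitted curve at half-maximal effect; cells exposed to compound for 40 hours at 37 °C before readout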). The conditions noted are these: BJ fibroblast viability, qHTS. In outline:
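Normal human BJ foreskin fibroblasts, 1500/well in complete medium, treated 40 hr at 37 °C. Cellular ATP by CellTiter-Glo luminescence; normalized to DMSO and 100 uM tamoxifen, AC50 from Hill fit.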

Test [2] is described as follows: Cell Viability - HUV-EC-C (AID 542).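 Also: cells exposed to compound for 40 hours; nearly all actives have a fitted effect of over 35% in size.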 Also: potency is read from the fitted curve at half-maximal effect. As to conditions: HUV-EC-C endothelial cell viability, qHTS; series mostly up to 92.2 µM. In outline:
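Decrease in cellular ATP, quantified by luciferase luminescence, reflects toxicity in normal human vascular endothelial HUV-EC-C cells given compound for 40 hr in complete culture medium. Values are AC50s from concentration-response curves.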

Test [3] can be described thus: Cellular Toxicity (caspase-3) HUV-EC-C (AID 656). The conditions noted are these: HUV-EC-C cells, caspase-3 activation (apoptosis), vehicle = 0, 100 µM tamoxifen = 100%; series mostly up to 92.2 µM. The method in brief:
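Read-out: luminescence proportional to caspase 3/7 activity, measured 20 min after adding Caspase-Glo 3/7 reagent. Cells (HUV-EC-C) had received compound for 16 hr at 37°C. Increases relative to DMSO and 100 uM tamoxifen gave concentration-response AC50 values.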

The nature of test [4]: Cellular Toxicity (caspase-3) MRC-5 (AID 659). As to conditions: MRC-5 cells, luminescence, normalized: DMSO 0%, 10 µM staurosporine 100%; series mostly up to 91.7 µM. The method in brief:
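Luminescence from caspase-cleaved aminoluciferin substrate (Caspase-Glo 3/7, 1 hr RT) reports caspase 3/7 activity in MRC-5 lung fibroblasts after 16 hr compound exposure. Normalized to DMSO basal and 10 uM staurosporine as 100%; AC50 from Hill fits.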

Test [5] can be described thus: Cellular Toxicity (caspase-3) Mesangial (AID 660).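 Also: cells exposed to compound for 16 h before the caspase read.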 The conditions noted are these: mesangial cells, normalized: DMSO 0%, 100 µM tamoxifen 100%; series mostly up to 91.7 µM. In outline: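 Concentration-response qHTS: compound-induced rise in caspase 3/7 luminescence in human mesangial cells after 16 h, normalized to DMSO and 100 uM tamoxifen controls.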
A short description of test [6]: Cellular Toxicity (caspase-3) SK-N-SH (AID 661). The conditions noted are these: SK-N-SH caspase-3 activation, qHTS; series mostly up to 91.7 µM. The method in brief: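 Caspase 3/7 activation is measured as a luminescence increase from aminoluciferin released by substrate cleavage in SK-N-SH cells after 16 hr compound treatment; values are AC50 from concentration-response curves.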
(qHTS replaces the single test concentration by a dilution series.)

A short description of test [7]: Cellular Toxicity (caspase-3) Hek293 (AID 664).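 Also: cells exposed to compound for 16 h at 37 °C before readout.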 The conditions noted are these: HEK293 caspase-3 activation, DMSO = 0%, 100 µM tamoxifen = 100%; at 92.2 µM (top of the series). In outline: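 Activation of caspase-3/7 is measured as increased luminescence from cleaved peptide-aminoluciferin substrate in HEK293 cells treated 16 hours at 37 °C. AC50 values come from Hill-equation fits of concentration-response data.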

Test [8] in a line: Cellular Toxicity (caspase-3) NIH 3T3 (AID 666).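 Also: caspase signal read after 16 h compound exposure; 0% = DMSO basal and 100% = 100 µM tamoxifen stimulation.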 As to conditions: NIH 3T3 caspase-3 activation, apoptosis/toxicity; series mostly up to 92.2 µM. The method in brief:
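Concentration-response qHTS in NIH 3T3 mouse fibroblasts scores caspase-3/7 activation as rising luminescence after 16 hr compound exposure. Signals are scaled between DMSO-only and 100 uM tamoxifen.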

Test [9] can be described thus: MultiTox-Fluor Cytotoxicity Assay - LYMP1-001 - Dead Cells (AID 946).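 Also: 0% = DMSO and 100% = tetraoctylammonium bromide.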 As to conditions: LYMP1-001 lymphoblastoid cells, dead-cell protease fluorescence; series mostly up to 92.2 µM. The method in brief:
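LYMP1-001 lymphoblastoid cells (2500/well) treated 16 h at 37 C. Dead-cell protease cleavage of bis-AAF-R110 read at Ex/Em 485/520. Normalized to DMSO and 15 uM tetraoctylammonium bromide; AC50 from Hill fits.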

Test [10] in a line: Cell Viability - LYMP1-002 - Assay at 16 hr (AID 948).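 Also: 0% = DMSO alone and full effect = 92 µM tetraoctylammonium bromide.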 The conditions noted are these: LYMP1-002 lymphoblastoid cell viability; series mostly up to 92.2 µM. The method in brief:
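Acute cytotoxicity is scored as a concentration-dependent fall in intracellular ATP in a human lymphoblastoid line (LYMP1-002) after 16 hr compound exposure at 37 C, measured by luciferase luminescence.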

Test [11] in a line: MultiTox-Fluor Cytotoxicity Assay - LYMP1-003 - Live Cells (AID 962).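 Also: 0% = DMSO only and full loss = 92 µM tetraoctylammonium bromide; cytotoxic hits lower the live-cell protease signal.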 The conditions noted are these: LYMP1-003 lymphoblastoid cells, MultiTox-Fluor live-cell protease fluorescence; series mostly up to 92.2 µM. In outline:
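Cells plated at 2500 per well and incubated 5 hr; compounds added and incubated 16 hr at 37 C; MultiTox-Fluor reagent added for 60 min at room temperature; fluorescence of liberated AFC measured at 405/510 nm.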

Test [12] is described as follows: Cell Viability - LYMP2-003 (AID 965).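 Also: cells exposed to compounds for 24 h before reading; nearly all actives have a fitted effect of over 50% in size.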 Also: potency is read from the fitted curve at half-maximal effect. The conditions noted are these: LYMP2-003 lymphoblastoid cell viability; series mostly up to 92.2 µM. The method in brief: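 Acute cytotoxicity is scored as a concentration-dependent drop in intracellular ATP, measured by luciferase luminescence in human lymphoblastoid cells treated for 24 hours at 37 C. AC50 values derive from Hill-equation modelling.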

The nature of test [13]: Cell Viability - LYMP2-013 (AID 970).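 Also: cells exposed to compound for 24 h at 37 °C; nearly all actives have a fitted effect of over 55% in size.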 Also: potency is read from the fitted curve at half-maximal effect. The conditions noted are these: LYMP2-013 lymphoblastoid cells viability; series mostly up to 92.2 µM. In outline: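 Acute toxicity was measured in human lymphoblastoid cells (2500/well) exposed to compound titrations for 24 hr, with ATP luminescence (CellTiter-Glo) as read-out and AC50 fitted by Hill equation.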
Test [14] is described as follows: Cell Viability - LYMP2-015 (AID 971). Also: nearly all actives have a fitted effect of over 55% in size. Also: potency is read from the fitted curve at half-maximal effect. The conditions noted are these: LYMP2-015 lymphoblastoid cell viability; series mostly up to 92.2 µM. The method in brief:
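Acute toxicity was scored as a concentration-dependent drop in intracellular ATP in lymphoblastoid cells after 24 hr compound exposure in complete medium. Detection used CellTiter-Glo luciferase luminescence.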

Test [15] in a line: Cell Viability - LYMP2-017 (AID 972).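 Also: cells exposed to compound for 24 hours at 37 °C; nearly all actives have a fitted effect of over 55% in size.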 Also: potency is read from the fitted curve at half-maximal effect. As to conditions: LYMP2-017 lymphoblastoid cell viability; series mostly up to 92.2 µM. In outline: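 Steps: plate 2500 lymphoblastoid cells per well; incubate 5 hr at 37 C; add compound across a concentration series and incubate 24 hr at 37 C; add CellTiter-Glo and read luminescence after 30 min at room temperature; fit Hill curves for AC50.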

The nature of test [16]: Cell Viability - LYMP2-007 (AID 979).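 Also: cells exposed to compound for 24 h before reading; nearly all actives have a fitted effect of over 60% in size.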 Also: potency is read from the fitted curve at half-maximal effect. As to conditions: LYMP2-007 lymphoblastoid cell viability; series mostly up to 92.2 µM. The method in brief: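 Acute toxicity is scored as a concentration-dependent fall in intracellular ATP in human lymphoblastoid cells treated 24 hr at 37 C, measured by luciferase luminescence; Hill-equation modelling yields AC50.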
Test [17] can be described thus: qHTS Assay for Identification of Small Molecule Inducers of Hypoxia Response (AID 2120; active = well fitted curve in the direction sought with a large enough effect in the signal ratio, with a control signal flat, not every such curve was filed as active; the % refers to the signal ratio; also: 0% is about no effect). The conditions noted are these: hypoxia response reporter cells, beta-lactamase ratio readout; series mostly up to 104 µM. The method in brief:
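Induction of beta-lactamase reporter activity was measured in CellSensor HRE-bla ME-180 cells after 17 h compound treatment at 37 degrees C, using CCF4 substrate and the 460nm/530nm emission ratio to derive AC50 values.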

Test [18] deals with Peroxisome proliferator-activated receptor alpha (Homo sapiens) (UniProt Q07869). In words: qHTS assay for small molecule agonists of the peroxisome proliferator-activated receptor alpha (PPARalpha) signaling pathway (AID 651778). Also: % of control where 0% means no effect. The conditions noted are these: PathHunter PPARalpha complementation, chemiluminescence, 6 h; hits give high values. The method in brief:
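Cells plated at 2,000/well and held overnight at 37 C, 5% CO2, then compound added by pin tool for 6 hr; after PathHunter detection reagent and 60 min at room temperature, chemiluminescence from enzyme complementation was read.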

Test [19] is described as follows: qHTS assay for small molecule agonists of the antioxidant response element (ARE) signaling pathway measured by Nrf2-dependant transcriptional activity - cell viability counter screen (AID 720653; active = well fitted curve in the direction sought with a large enough effect in the repeat runs; an effect the other way counts as inactive or inconclusive; also: % is scaled to controls: 0 for no effect and ±100 for the full control effect). The conditions noted are these: ARE-bla HepG2 viability, CellTiter-Glo ATP luminescence, 16 h; hits give low values. In outline:
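ARE-bla HepG2 cells (2,000/well) rested 5 hrs at 37C/5% CO2, then exposed to compounds in DMSO for 16 hrs. Viability was read in the same wells as intracellular ATP by luminescence, 30 min at room temperature after reagent addition.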

Test [20] can be described thus: qHTS assay for cell viability of the p53RE-bla HCT-116 cell line (AID 743292). Also: % is scaled to controls: 0 for no effect and ±100 for the full control effect; nearly all actives have a fitted effect of over 55% in size. The conditions noted are these: p53RE-bla HCT-116 viability, ATP luminescence, 16 h; series mostly up to 95 µM. In outline: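 ATP-based luminescence, 16 h compound exposure at 37 C, p53RE-bla HCT-116 cells at 4,000/well.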

Sequence of Peroxisome proliferator-activated receptor alpha (Homo sapiens) (Q07869 whole entry, looked up): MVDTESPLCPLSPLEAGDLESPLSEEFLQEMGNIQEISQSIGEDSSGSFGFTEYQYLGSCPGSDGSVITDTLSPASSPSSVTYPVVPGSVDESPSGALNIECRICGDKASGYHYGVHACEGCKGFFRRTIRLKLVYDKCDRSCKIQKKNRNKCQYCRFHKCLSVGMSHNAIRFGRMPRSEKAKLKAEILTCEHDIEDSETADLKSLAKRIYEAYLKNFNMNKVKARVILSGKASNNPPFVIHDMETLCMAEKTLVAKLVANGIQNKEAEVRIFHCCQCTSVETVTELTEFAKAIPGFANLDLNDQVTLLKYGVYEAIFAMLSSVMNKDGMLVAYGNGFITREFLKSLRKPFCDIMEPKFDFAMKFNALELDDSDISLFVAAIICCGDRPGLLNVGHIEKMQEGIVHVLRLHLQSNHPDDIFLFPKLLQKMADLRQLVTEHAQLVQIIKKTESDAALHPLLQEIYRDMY

As for `O=Cc1ccc2c(c1)OCO2`, the Potency in test [1] is greater than 92 µM. For the same compound, the Potency result in [2], in test [6], in [8], in test [12], in test [13] and in test [14] was “inactive” throughout. Further, the Potency result in test [15], in [16], in test [17] and in test [20] was “inactive” throughout. Further, the compound was classed as inactive in test [3], in test [4], in [5], in test [9], in [10] and in [11]. Also, the caspase-3 activation in [7] is 0.153%. Moreover, the max response is -6.34% in test [18] and 2.8% in test [19].
On to `CN(C)c1ccc(N)cc1`, for which the Potency in test [1] is 28.3 µM (active); in test [2] it was 31.6 µM (active); in test [12], 50.1 µM (active); in [13], 79.4 µM (active); in test [14] it was 50.1 µM (active); in test [15], 50.1 µM (active). The Potency in test [16] is 50.1 µM (active). For the same compound, the result in [3], in test [4], in test [5] and in test [9] was inactive. Besides, the Potency result in test [6], in test [8], in test [17] and in test [20] was “inactive” in each case. The caspase-3 activation in [7] is 2.4%. Besides, the max response is 11.3% in [18] and -16.3% in [19].
Take `S=C1NCCN1`: the Potency in test [1] is greater than 92 µM. Besides, the Potency result in test [2], in test [6], in test [8], in test [12], in [13] and in [14] was “inactive” throughout. In addition, the Potency entry in test [15], in test [16], in test [17] and in test [20] was “inactive” each time. The compound was called inactive in [3], in test [4], in test [5], in test [9], in [10] and in test [11]. Moreover, the caspase-3 activation in test [7] is -0.864%. Besides, the max response in test [18] is -2.28% and 8.96%; in [19], 4.7% and 5.28%.
Regarding `O=C(O)C(Cl)(Cl)Br`, the Potency in test [1] is greater than 92 µM. The Potency entry in [2], in test [6], in test [8], in [12], in [13] and in test [14] was “inactive” in each case. For the same compound, the Potency result in test [15], in [16], in test [17] and in test [20] was “inactive” throughout. Besides, the outcome in test [3], in [4], in test [5], in test [9], in test [10] and in test [11] was inactive. In addition, the caspase-3 activation in test [7] was 1.91%. In addition, the max response was -5.37% in [18] and -4.89% in test [19].
As to `C=COC(C)=O`, in test [1], the Potency is greater than 92 µM. Also, the Potency entry in test [2], in test [6], in test [8], in [12], in test [13] and in test [14] was “inactive” in each case. The Potency entry in test [15], in test [16], in test [17] and in test [20] was “inactive” in each case. The call in test [3], in [4], in test [5], in test [9], in test [10] and in [11] was inactive. The caspase-3 activation in test [7] was 1.36%. For the same compound, the max response in test [18] is -3.52%; in test [19], 7.83%.
Take `Oc1ccc(Cl)c(Cl)c1`: the Potency in [1] is greater than 92 µM. Further, the Potency result in [2], in test [6], in test [8], in test [12], in test [13] and in test [14] was “inactive” in each case. Also, the Potency entry in [15], in test [16], in [17] and in test [20] was “inactive” each time. Further, the call in test [3], in test [4], in test [5], in test [9], in test [10] and in test [11] was inactive. In addition, the caspase-3 activation in test [7] was 0.945%. The max response in test [18] is -3.58%; in [19] it was -2.38%.
